Test results published in PubChem BioAssay AID651551 (Sanford-Burnham Center for Chemical Genomics, 2012).

Experiment: GAPDH versus PEG-3 reporter suppression – cell-based, luminescence, counter-screen for PEG-3 promoter inhibitor project, SAR follow-up (AID 651551)
Details: HeLa PEG-Prom / GAPDH luciferase reporter, 6 or 24 h, run 2, 24 h; at 99 µM (top of the series)

| SMILES | inhibition % (higher = more inhibition) [%] |
| --- | --- |
| CCn1cc(C(=O)NCc2ccco2)c(=O)c2cc(S(=O)(=O)N3CCCC3)ccc21 | 48.4 |
| Cc1cc(NC(=O)c2ccccc2C)n(-c2nc3ccccc3[nH]2)n1 | 76.4 |
| COCCCNC(=O)c1ccc(Cn2c(=O)c3ccccc3n(Cc3ccccc3C#N)c2=O)cc1 | 78 |
| Cc1cc(NC(=O)c2ccccc2)n(-c2nc3ccccc3[nH]2)n1 | -1.45 |
| CCCn1nc(C(=O)Nc2nc(-c3ccccn3)cs2)c2ccccc2c1=O | 71.7 |
| COc1ccc(-n2nc(C(=O)NCC(=O)Nc3ccc(OC)c(OC)c3)c3ccccc3c2=O)cc1 | 86.5 |
| COc1ccc(Cl)cc1Nc1nc(-c2sc(NC(=O)c3ccccc3)nc2C)cs1 | 75.6 |
| COc1ccc(-n2nc(C(=O)NCC(=O)Nc3cccc(OC)c3)c3ccccc3c2=O)cc1 | 27.5 |
| Cc1nc(NC(=O)c2ccccc2)sc1-c1csc(Nc2ccccc2)n1 | 87.7 |
| COc1ccc(-n2nc(C(=O)NCC(=O)Nc3cc(OC)c(OC)c(OC)c3)c3ccccc3c2=O)cc1OC | 71.7 |
| COc1ccccc1Nc1nc(-c2sc(NC(=O)c3ccco3)nc2C)cs1 | 76.4 |
| O=C(Nc1nc(-c2ccccc2)cs1)c1nn(-c2ccccc2)c(=O)c2ccccc12 | 43.1 |
| Cc1ccc(Cl)cc1Nc1nc(-c2sc(NC(=O)c3ccco3)nc2C)cs1 | 85.8 |
| O=C(Nc1nccs1)c1nn(-c2ccccc2)c(=O)c2ccccc12 | 56.2 |
| Cc1cc(NC(=O)c2cccc(C)c2C)n(-c2nc3ccccc3[nH]2)n1 | 54.6 |
| CCCn1nc(C(=O)Nc2nc3ccccc3s2)c2ccccc2c1=O | 44.3 |
| O=C(Nc1nc2ccccc2s1)c1nn(-c2ccccc2)c(=O)c2ccccc12 | 60.8 |
| CCCn1nc(C(=O)Nc2nc(-c3ccncc3)cs2)c2ccccc2c1=O | 72 |
| Cc1nc(NC(=O)c2ccccc2)sc1-c1csc(Nc2ccccc2Cl)n1 | 60.8 |
| Cc1nc(NC(=O)c2ccccc2)sc1-c1csc(Nc2cccc(Cl)c2C)n1 | 46.8 |
| CCn1nc(C(=O)Nc2nc(-c3ccccn3)cs2)c2ccccc2c1=O | 53.9 |
| Cc1cc(NC(=O)c2ccccc2C(F)(F)F)n(-c2nc3ccccc3[nH]2)n1 | 95.1 |
| Cc1cc(NC(=O)c2ccccc2)n(-c2nc3ccccc3n2C)n1 | 4.57 |
